# Assays:
# Test in all cases: DAPPL (digital affinity profiling via proximity ligation, sequencing); 10 mM Tris-HCl pH 7.5, 50 mM NaCl, 1 mM DTT, 4% glycerol, room temperature, 30 min; GST-TFs on glutathione beads, 16-mer random dsDNA library, 0.1% formaldehyde crosslink after washing; high values mean tight binding
# FLI1 = target: T1, FLI1 (Homo sapiens, UniProt Q01543 1-452); details: protein: recombinant; tags: N-terminal GST; dsDNA, one strand shown
# T1 sequence: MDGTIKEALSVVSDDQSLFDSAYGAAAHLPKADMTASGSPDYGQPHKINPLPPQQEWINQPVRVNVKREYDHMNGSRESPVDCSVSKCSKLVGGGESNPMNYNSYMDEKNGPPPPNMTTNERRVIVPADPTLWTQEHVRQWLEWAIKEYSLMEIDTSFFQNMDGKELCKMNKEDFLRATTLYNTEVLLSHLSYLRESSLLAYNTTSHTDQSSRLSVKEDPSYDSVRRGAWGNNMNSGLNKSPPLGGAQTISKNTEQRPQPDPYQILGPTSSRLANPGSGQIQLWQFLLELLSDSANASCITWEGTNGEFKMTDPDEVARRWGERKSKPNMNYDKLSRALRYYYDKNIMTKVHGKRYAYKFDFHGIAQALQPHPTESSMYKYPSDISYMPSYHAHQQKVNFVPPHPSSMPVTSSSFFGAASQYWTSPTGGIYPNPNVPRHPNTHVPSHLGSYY
# Method in brief: (§1)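 Binding signal is defined as a hexamer's read frequency for one factor over its frequency for the tag-only sample. To obtain reads, GST-fused human transcription factors were expressed in yeast, captured on glutathione beads, barcoded with DNA and pooled with that sample. Pools met 200 nmole of a 16-mer random double-stranded DNA library in Tris/NaCl/DTT/glycerol buffer for 30 min at room temperature before washing, 0.1% formaldehyde crosslinking, proximity ligation (BsaI/T4 ligase, 1 h, 37 °C), PCR and Illumina NextSeq500 sequencing.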
# ELK1 = target: T2, ELK1 (Homo sapiens, UniProt P19419 1-428); details: protein: recombinant; tags: N-terminal GST; dsDNA, one strand shown
# T2 sequence: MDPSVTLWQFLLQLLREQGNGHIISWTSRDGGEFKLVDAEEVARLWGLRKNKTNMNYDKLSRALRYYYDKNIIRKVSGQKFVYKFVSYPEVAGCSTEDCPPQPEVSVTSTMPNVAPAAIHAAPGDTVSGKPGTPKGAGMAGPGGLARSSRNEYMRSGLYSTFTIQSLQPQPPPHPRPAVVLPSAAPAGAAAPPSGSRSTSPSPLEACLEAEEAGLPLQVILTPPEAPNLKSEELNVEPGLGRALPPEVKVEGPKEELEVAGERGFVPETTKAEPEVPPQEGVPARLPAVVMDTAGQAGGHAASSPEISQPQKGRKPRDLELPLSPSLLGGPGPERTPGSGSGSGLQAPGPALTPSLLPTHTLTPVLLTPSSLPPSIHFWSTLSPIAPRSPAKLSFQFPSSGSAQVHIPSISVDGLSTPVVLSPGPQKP
# Method in brief: as §1
# GABPA = target: T3, GABPA (Homo sapiens, UniProt Q06546 1-454); details: protein: recombinant; tags: N-terminal GST; dsDNA, one strand shown
# T3 sequence: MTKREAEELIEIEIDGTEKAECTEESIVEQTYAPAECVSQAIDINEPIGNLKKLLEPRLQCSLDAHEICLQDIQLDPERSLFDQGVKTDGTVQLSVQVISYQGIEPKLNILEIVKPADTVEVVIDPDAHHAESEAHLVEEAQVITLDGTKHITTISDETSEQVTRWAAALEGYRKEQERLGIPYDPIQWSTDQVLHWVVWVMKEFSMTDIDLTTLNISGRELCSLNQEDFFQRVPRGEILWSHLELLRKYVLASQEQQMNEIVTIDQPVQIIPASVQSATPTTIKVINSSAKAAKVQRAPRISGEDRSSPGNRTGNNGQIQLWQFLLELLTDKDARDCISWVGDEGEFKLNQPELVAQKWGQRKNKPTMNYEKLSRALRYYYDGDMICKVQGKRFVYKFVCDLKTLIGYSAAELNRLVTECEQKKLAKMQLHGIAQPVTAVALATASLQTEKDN
# Method in brief: as §1
# ERG = target: T4, ERG (Homo sapiens, UniProt P11308 1-479); details: protein: recombinant; tags: N-terminal GST; dsDNA, one strand shown
# T4 sequence: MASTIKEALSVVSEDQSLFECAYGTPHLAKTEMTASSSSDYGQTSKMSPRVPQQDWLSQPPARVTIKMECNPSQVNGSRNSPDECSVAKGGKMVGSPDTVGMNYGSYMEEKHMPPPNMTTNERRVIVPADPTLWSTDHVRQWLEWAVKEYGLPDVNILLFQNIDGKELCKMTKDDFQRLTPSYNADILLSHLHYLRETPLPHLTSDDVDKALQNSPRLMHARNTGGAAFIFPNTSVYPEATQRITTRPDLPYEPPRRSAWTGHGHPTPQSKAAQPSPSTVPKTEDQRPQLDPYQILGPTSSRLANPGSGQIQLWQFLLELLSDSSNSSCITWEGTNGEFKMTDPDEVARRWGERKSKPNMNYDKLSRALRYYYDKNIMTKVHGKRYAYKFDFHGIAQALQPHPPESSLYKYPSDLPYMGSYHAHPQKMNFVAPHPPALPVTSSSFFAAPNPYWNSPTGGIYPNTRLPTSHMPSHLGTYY
# Method in brief: as §1
# ELF1 = ELF1 (Homo sapiens, UniProt P32519 1-619); details: protein: recombinant; tags: N-terminal GST; dsDNA, one strand shown
# Chain of ELF1 (P32519 whole entry): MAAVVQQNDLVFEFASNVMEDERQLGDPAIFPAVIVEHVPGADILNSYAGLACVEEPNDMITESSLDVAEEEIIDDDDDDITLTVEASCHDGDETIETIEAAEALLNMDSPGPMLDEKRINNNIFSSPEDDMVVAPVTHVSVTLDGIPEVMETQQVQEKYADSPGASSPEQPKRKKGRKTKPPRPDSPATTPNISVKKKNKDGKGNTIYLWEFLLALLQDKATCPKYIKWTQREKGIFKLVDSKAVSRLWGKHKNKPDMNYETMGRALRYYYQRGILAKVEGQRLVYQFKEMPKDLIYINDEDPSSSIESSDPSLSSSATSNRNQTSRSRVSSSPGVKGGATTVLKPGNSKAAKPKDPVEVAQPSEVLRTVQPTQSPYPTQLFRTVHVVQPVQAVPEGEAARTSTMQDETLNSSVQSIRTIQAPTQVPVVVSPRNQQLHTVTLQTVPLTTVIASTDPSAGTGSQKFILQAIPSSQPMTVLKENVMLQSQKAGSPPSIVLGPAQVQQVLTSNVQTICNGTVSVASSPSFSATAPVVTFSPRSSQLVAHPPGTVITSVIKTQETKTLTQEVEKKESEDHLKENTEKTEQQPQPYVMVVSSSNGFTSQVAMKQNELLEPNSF
# Method in brief: as §1
# EHF = target: T5, EHF (Homo sapiens, UniProt Q9NZC4 1-300); details: protein: recombinant; tags: N-terminal GST; dsDNA, one strand shown
# T5 sequence: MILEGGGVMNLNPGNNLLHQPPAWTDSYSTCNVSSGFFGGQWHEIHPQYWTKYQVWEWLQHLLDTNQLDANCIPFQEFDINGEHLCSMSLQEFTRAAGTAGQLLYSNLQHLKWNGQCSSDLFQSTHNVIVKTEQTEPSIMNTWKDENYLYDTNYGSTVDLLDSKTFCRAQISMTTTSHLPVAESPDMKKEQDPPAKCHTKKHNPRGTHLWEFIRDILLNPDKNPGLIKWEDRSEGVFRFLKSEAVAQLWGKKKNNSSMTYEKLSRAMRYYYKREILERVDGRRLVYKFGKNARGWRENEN
# Method in brief: as §1
# SPI1 = SPI1 (Homo sapiens, UniProt P17947 1-270); details: protein: recombinant; tags: N-terminal GST; dsDNA, one strand shown
# Method in brief: as §1
# SPIB = SPIB (Homo sapiens, UniProt Q01892 1-262); details: protein: recombinant; tags: N-terminal GST; dsDNA, one strand shown
# Chain of SPIB (Q01892 whole entry): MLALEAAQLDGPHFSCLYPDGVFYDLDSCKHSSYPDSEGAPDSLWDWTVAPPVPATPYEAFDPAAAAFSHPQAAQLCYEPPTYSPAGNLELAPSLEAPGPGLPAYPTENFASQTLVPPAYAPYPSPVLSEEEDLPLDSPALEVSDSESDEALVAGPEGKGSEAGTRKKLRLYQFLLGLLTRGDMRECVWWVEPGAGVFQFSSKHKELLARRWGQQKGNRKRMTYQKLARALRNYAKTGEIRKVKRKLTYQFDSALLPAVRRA
# Method in brief: as §1
# ELK3 = target: T6, ELK3 (Homo sapiens, UniProt P41970 1-407); details: protein: recombinant; tags: N-terminal GST; dsDNA, one strand shown
# T6 sequence: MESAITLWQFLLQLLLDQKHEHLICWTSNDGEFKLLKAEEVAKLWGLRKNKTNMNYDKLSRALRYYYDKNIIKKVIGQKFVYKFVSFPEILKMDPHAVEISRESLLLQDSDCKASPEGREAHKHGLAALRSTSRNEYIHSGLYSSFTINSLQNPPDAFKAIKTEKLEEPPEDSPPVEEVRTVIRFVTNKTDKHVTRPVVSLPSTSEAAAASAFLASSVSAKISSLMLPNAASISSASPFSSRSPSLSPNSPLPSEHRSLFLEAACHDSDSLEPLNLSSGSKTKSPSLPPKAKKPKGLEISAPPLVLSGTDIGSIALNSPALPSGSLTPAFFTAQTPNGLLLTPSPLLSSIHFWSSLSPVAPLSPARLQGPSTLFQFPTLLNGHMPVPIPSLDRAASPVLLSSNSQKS
# Method in brief: as §1
# FEV = target: T7, FEV (Homo sapiens, UniProt Q99581 1-238); details: protein: recombinant; tags: N-terminal GST; dsDNA, one strand shown
# T7 sequence: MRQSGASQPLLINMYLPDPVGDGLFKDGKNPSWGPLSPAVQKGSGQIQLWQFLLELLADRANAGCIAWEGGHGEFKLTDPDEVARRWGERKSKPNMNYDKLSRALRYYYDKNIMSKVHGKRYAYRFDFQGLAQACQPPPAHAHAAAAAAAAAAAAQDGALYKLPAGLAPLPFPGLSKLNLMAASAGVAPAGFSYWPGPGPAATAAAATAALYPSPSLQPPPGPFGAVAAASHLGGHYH
# Method in brief: as §1
# ETV5 = ETV5 (Homo sapiens, UniProt P41161 1-510); details: protein: recombinant; tags: N-terminal GST; dsDNA, one strand shown
# Chain of ETV5 (P41161 whole entry): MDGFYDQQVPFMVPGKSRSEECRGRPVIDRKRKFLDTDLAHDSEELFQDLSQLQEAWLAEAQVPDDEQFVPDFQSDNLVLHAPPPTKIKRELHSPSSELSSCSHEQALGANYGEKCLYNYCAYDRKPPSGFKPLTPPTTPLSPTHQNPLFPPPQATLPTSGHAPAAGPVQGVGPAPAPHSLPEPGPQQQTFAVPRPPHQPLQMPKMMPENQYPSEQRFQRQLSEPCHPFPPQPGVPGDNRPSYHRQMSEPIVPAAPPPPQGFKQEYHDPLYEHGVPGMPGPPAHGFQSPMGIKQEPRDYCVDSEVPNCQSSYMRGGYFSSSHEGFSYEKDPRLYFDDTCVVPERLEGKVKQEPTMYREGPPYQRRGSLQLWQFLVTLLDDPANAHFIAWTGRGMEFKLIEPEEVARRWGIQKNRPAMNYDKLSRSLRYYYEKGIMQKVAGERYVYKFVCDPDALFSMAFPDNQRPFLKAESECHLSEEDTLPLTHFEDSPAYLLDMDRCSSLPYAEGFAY
# Method in brief: as §1
# HSF1 = HSF1 (Homo sapiens, UniProt Q00613 1-529); details: protein: recombinant; tags: N-terminal GST; chain copies: 3; dsDNA, one strand shown
# Chain of HSF1 (Q00613 whole entry): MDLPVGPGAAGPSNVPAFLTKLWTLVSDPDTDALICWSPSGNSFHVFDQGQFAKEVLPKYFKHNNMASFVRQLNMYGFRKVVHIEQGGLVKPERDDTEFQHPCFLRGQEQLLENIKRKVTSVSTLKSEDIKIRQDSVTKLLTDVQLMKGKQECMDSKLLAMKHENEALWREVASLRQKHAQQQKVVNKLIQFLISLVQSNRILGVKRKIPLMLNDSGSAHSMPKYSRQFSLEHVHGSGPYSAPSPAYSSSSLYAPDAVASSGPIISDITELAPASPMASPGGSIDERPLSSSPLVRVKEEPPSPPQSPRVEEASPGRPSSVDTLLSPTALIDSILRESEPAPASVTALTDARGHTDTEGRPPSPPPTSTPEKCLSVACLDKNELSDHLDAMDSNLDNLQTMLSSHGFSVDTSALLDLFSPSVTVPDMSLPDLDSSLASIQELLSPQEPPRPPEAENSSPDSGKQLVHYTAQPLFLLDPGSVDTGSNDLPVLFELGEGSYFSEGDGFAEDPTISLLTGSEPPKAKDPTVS
# Method in brief: as §1
# SPIC = target: T8, SPIC (Homo sapiens, UniProt Q8N5J4 1-248); details: protein: recombinant; tags: N-terminal GST; dsDNA, one strand shown
# T8 sequence: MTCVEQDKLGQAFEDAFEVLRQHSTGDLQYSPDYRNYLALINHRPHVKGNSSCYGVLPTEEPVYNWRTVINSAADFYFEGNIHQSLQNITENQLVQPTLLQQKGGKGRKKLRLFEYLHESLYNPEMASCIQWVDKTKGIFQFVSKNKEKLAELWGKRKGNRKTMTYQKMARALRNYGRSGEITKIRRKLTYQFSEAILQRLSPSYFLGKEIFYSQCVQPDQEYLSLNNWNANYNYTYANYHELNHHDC
# Method in brief: as §1
# ELF4 = ELF4 (Homo sapiens, UniProt Q99607 1-663); details: protein: recombinant; tags: N-terminal GST; dsDNA, one strand shown
# Chain of ELF4 (Q99607 whole entry): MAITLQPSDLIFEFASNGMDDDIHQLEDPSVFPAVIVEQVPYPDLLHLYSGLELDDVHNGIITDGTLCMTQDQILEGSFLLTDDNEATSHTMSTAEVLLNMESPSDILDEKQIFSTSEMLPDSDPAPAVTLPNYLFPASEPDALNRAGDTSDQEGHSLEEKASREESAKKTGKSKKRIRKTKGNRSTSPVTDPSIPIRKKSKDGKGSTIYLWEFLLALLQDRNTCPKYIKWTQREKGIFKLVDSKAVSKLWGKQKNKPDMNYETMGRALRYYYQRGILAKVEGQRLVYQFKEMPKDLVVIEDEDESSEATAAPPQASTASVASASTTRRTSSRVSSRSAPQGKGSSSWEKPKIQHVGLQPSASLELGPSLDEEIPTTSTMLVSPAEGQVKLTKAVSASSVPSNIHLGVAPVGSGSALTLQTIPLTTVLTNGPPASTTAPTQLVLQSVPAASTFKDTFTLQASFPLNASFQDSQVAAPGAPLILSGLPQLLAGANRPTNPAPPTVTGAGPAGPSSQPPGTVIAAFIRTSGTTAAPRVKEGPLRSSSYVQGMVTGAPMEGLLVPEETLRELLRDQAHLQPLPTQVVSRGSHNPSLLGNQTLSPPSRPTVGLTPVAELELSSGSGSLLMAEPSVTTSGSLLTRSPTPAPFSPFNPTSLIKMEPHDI
# Method in brief: as §1
# ELK4 = target: T9, ELK4 (Homo sapiens, UniProt P28324-2 1-405); details: protein: recombinant; tags: N-terminal GST; dsDNA, one strand shown
# T9 sequence: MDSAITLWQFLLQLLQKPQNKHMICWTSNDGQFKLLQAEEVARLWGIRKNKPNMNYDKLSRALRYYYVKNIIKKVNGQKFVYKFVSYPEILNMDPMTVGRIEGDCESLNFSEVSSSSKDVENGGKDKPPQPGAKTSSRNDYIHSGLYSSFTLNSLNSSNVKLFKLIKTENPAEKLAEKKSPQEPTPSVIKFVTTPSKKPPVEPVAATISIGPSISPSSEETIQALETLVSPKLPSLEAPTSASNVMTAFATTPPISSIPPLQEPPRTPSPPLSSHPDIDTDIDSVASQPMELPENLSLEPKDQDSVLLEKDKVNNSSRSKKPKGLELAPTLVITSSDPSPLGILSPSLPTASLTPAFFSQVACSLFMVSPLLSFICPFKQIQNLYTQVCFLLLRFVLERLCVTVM
# Method in brief: as §1
# ETV2 = target: T10, ETV2 (Homo sapiens, UniProt O00321 1-342); details: protein: recombinant; tags: N-terminal GST; dsDNA, one strand shown
# T10 sequence: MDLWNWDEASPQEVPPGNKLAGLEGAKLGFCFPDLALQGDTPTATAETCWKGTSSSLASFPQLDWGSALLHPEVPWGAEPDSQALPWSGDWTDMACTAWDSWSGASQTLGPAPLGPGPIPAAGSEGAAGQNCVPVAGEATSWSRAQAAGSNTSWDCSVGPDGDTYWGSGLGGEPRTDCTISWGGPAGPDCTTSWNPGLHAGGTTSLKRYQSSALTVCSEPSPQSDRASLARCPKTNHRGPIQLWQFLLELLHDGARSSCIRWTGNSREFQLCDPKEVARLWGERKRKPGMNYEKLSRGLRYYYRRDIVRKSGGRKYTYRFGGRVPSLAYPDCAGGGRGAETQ
# Method in brief: as §1
# ELF3 = target: T11, ELF3 (Homo sapiens, UniProt P78545 1-371); details: protein: recombinant; tags: N-terminal GST; dsDNA, one strand shown
# T11 sequence: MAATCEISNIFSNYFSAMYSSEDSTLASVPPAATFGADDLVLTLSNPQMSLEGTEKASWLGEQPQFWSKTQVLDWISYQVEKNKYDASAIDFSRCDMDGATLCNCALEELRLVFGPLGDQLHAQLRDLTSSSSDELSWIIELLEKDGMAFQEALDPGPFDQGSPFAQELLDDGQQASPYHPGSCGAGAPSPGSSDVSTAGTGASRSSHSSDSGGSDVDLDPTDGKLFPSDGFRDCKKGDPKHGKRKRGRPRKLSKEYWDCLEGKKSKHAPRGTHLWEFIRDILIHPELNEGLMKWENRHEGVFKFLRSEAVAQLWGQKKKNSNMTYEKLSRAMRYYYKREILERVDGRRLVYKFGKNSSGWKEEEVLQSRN
# Method in brief: as §1
# CRX = CRX (Homo sapiens, UniProt O43186 1-299); details: protein: recombinant; tags: N-terminal GST; dsDNA, one strand shown
# Chain of CRX (O43186 whole entry): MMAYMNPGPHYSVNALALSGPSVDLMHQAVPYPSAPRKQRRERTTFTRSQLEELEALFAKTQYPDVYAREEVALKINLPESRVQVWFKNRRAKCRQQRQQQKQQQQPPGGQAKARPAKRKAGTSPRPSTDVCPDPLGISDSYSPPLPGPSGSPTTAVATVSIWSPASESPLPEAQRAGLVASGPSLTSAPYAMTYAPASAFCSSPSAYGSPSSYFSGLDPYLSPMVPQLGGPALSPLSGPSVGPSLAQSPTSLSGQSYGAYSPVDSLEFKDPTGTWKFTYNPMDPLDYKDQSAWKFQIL
# Method in brief: as §1
# ETV1 = ETV1 (Homo sapiens, UniProt P50549 1-477); details: protein: recombinant; tags: N-terminal GST; dsDNA, one strand shown
# Chain of ETV1 (P50549 whole entry): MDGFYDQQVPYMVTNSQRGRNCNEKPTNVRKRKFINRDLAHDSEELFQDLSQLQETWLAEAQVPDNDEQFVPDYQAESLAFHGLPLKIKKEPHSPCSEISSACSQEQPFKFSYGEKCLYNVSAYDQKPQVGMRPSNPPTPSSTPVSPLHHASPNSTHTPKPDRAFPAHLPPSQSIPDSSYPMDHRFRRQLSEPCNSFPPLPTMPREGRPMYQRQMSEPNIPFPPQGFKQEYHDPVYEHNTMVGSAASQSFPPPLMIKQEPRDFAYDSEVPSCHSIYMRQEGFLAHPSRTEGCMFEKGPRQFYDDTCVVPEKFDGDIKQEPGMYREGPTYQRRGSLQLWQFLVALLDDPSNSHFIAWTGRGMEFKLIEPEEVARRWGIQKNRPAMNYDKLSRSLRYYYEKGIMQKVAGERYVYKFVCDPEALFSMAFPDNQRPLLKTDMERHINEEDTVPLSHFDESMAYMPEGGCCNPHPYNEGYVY
# Method in brief: as §1
sequence,measurement,setting,value
AACATC,binding signal,FLI1,"1.5 fold enrichment (6-mer frequency, TF over GST control)"
same,binding signal,ELK1,"1.35 fold enrichment (6-mer frequency, TF over GST control)"
same,binding signal,GABPA,"1.41 fold enrichment (6-mer frequency, TF over GST control)"
same,binding signal,ERG,"1.48 fold enrichment (6-mer frequency, TF over GST control)"
same,binding signal,ELF1,"1.45 fold enrichment (6-mer frequency, TF over GST control)"
same,binding signal,EHF,"1.51 fold enrichment (6-mer frequency, TF over GST control)"
same,binding signal,SPI1,"1.45 fold enrichment (6-mer frequency, TF over GST control)"
same,binding signal,SPIB,"1.37 fold enrichment (6-mer frequency, TF over GST control)"
same,binding signal,ELK3,"1.47 fold enrichment (6-mer frequency, TF over GST control)"
same,binding signal,FEV,"1.63 fold enrichment (6-mer frequency, TF over GST control)"
same,binding signal,ETV5,"1.51 fold enrichment (6-mer frequency, TF over GST control)"
same,binding signal,HSF1,"1.3 fold enrichment (6-mer frequency, TF over GST control)"
same,binding signal,SPIC,"1.44 fold enrichment (6-mer frequency, TF over GST control)"
same,binding signal,ELF4,"1.41 fold enrichment (6-mer frequency, TF over GST control)"
same,binding signal,ELK4,"1.41 fold enrichment (6-mer frequency, TF over GST control)"
same,binding signal,ETV2,"1.45 fold enrichment (6-mer frequency, TF over GST control)"
same,binding signal,ELF3,"1.5 fold enrichment (6-mer frequency, TF over GST control)"
same,binding signal,CRX,"1.12 fold enrichment (6-mer frequency, TF over GST control)"
same,binding signal,ETV1,"1.43 fold enrichment (6-mer frequency, TF over GST control)"

# From article PMC7862700, “An all-to-all approach to the identification of sequence-specific readers for epigenetic DNA modifications on cytosine”
